Test results from the supplement of paper PMC8728848.
This is one part of a sample in which the strongest signals are shown more often than they occur.

Tests used:
Assay in all cases: glycan array binding signal (z-score within array); higher = stronger binding
Conditions in all cases: glycan notation: IUPAC condensed, linker removed
[1] = target: Gal(b1-4)GlcNAc(b1-3)Gal(b1-4)GlcNAc(b1-3)Gal(b1-4)GlcNAc(b1-3)Gal(b1-4)GlcNAc(b1-3)Gal(b1-4)GlcNAc(b1-3)Gal(b1-4)GlcNAc(b1-2)Man(a1-3)[Gal(b1-4)GlcNAc(b1-3)Gal(b1-4)GlcNAc(b1-3)Gal(b1-4)GlcNAc(b1-3)Gal(b1-4)GlcNAc(b1-3)Gal(b1-4)GlcNAc(b1-3)Gal(b1-4)GlcNAc(b1-2)Man(a1-6)]Man(b1-4)GlcNAc(b1-4)GlcNAc
In short: (§1)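 Columns mapping to the same glycan were averaged after glycan names were converted to IUPAC-condensed notation. The data come from 3228 arrays in the Consortium for Functional Glycomics database, limited to those with an available protein sequence. Binding is reported as a within-array Z-score averaged across arrays of one protein sequence and across linkers.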

Gal3S(b1-4)GlcNAc = target: Gal3S(b1-4)GlcNAc
In short: as §1

Gal3S(b1-4)GlcNAc6S = target: Gal3S(b1-4)GlcNAc6S
In short: as §1

Gal6S(b1-4)GlcNAc6S = target: Gal6S(b1-4)GlcNAc6S
In short: as §1

GalNAc(b1-3)Gal = target: GalNAc(b1-3)Gal
In short: as §1

[2] = target: GalNAc(b1-4)GlcNAc(b1-2)Man(a1-3)[GalNAc(b1-4)GlcNAc(b1-2)Man(a1-6)]Man(b1-4)GlcNAc(b1-4)GlcNAc
In short: as §1

[3] = target: GlcNAc(b1-2)Gal(b1-3)GalNAc
In short: as §1

[4] = target: GlcNAc(b1-2)Man(a1-3)[GlcNAc(b1-2)Man(a1-6)]Man(b1-4)GlcNAc(b1-4)GlcNAc
In short: as §1

[5] = target: GlcNAc(b1-2)Man(a1-3)[GlcNAc(b1-4)][GlcNAc(b1-2)Man(a1-6)]Man(b1-4)GlcNAc(b1-4)GlcNAc
In short: as §1

[6] = target: GlcNAc(b1-2)[GlcNAc(b1-6)]Man(a1-6)[GlcNAc(b1-2)Man(a1-3)]Man(b1-4)GlcNAc(b1-4)[Fuc(a1-6)]GlcNAc
In short: as §1

[7] = target: GlcNAc(b1-3)Gal(b1-4)GlcNAc(b1-3)Gal(b1-4)GlcNAc(b1-3)Gal(b1-4)GlcNAc(b1-3)Gal(b1-4)GlcNAc(b1-2)Man(a1-3)[GlcNAc(b1-3)Gal(b1-4)GlcNAc(b1-3)Gal(b1-4)GlcNAc(b1-3)Gal(b1-4)GlcNAc(b1-3)Gal(b1-4)GlcNAc(b1-2)Man(a1-6)]Man(b1-4)GlcNAc(b1-4)[Fuc(a1-6)]GlcNAc
In short: as §1

GlcNAc(b1-6)GalNAc = target: GlcNAc(b1-6)GalNAc
In short: as §1

Kdn(a2-3)Gal(b1-4)Glc = target: Kdn(a2-3)Gal(b1-4)Glc
In short: as §1

[8] = target: Neu5Ac(a2-3)Gal(b1-3)GlcNAc(b1-6)GalNAc
In short: as §1

[9] = target: Neu5Ac(a2-3)Gal(b1-3)GlcNAc6S
In short: as §1

[10] = target: Neu5Ac(a2-3)Gal(b1-3)[Fuc(a1-4)]GlcNAc(b1-3)Gal(b1-3)[Fuc(a1-4)]GlcNAc
In short: as §1

[11] = target: Neu5Ac(a2-3)Gal(b1-4)GlcNAc(b1-2)[Neu5Ac(a2-3)Gal(b1-4)GlcNAc(b1-6)]Man(a1-6)[Neu5Ac(a2-3)Gal(b1-4)GlcNAc(b1-2)Man(a1-3)]Man(b1-4)GlcNAc(b1-4)GlcNAc
In short: as §1

[12] = target: Neu5Ac(a2-3)Gal(b1-4)[Fuc(a1-3)]GlcNAc(b1-6)[Gal(b1-3)]GalNAc
In short: as §1

[13] = target: Neu5Ac(a2-3)Gal6S(b1-4)GlcNAc
In short: as §1

[14] = target: Neu5Ac(a2-3)[GalNAc(b1-4)]Gal(b1-4)GlcNAc(b1-3)GalNAc
In short: as §1

[15] = target: Neu5Ac(a2-6)Gal(b1-3)GlcNAc(b1-3)[Gal(b1-4)GlcNAc(b1-6)]Gal(b1-4)Glc
In short: as §1

[16] = target: Neu5Ac(a2-6)Gal(b1-4)GlcNAc(b1-2)Man(a1-6)[Gal(b1-4)GlcNAc(b1-2)Man(a1-3)]Man(b1-4)GlcNAc(b1-4)GlcNAc
In short: as §1

[17] = target: Neu5Ac(a2-6)Gal(b1-4)GlcNAc(b1-2)[Neu5Ac(a2-6)Gal(b1-4)GlcNAc(b1-6)]Man(a1-6)[Neu5Ac(a2-6)Gal(b1-4)GlcNAc(b1-2)Man(a1-3)][GlcNAc(b1-4)]Man(b1-4)GlcNAc(b1-4)GlcNAc
In short: as §1

[18] = target: Neu5Ac(a2-8)Neu5Ac(a2-3)Gal(b1-4)GlcNAc
In short: as §1

[19] = target: Neu5Ac(a2-8)Neu5Ac(a2-8)Neu5Ac(a2-3)[GalNAc(b1-4)]Gal(b1-4)Glc
In short: as §1

Neu5Gc(a2-3)Gal(b1-4)Glc = target: Neu5Gc(a2-3)Gal(b1-4)Glc
In short: as §1

[20] = target: Neu5Gc(a2-3)Gal(b1-4)GlcNAc(b1-3)Gal(b1-4)GlcNAc(b1-2)Man(a1-3)[Neu5Gc(a2-3)Gal(b1-4)GlcNAc(b1-3)Gal(b1-4)GlcNAc(b1-2)Man(a1-6)]Man(b1-4)GlcNAc(b1-4)GlcNAc
In short: as §1

[21] = target: Neu5Gc(a2-3)Gal(b1-4)[Fuc(a1-4)]GlcNAc
In short: as §1

B1: EEA (Euonymus europaeus) (protein)
chain: MASTIIATGPTYRVYCRAAPNYNMIVGKGVAFLAPIDETNELQYWYKDDTYSYIKDEAGLPAFSLVNKATGLTLKHSNHHPVPVKLVTYNPNVVDESVLWSQADDRGDGYSAIRSLTNPASHLEAAPLNDWSYNGAIIMGGVWIDAYNQQWKIEPHTG
In the case of B1, the “glycan array binding signal (z-score)” value [1] is reported as -0.159, the “glycan array binding signal (z-score)” value (Gal3S(b1-4)GlcNAc) is reported as -0.217 and the “glycan array binding signal (z-score)” value (Gal3S(b1-4)GlcNAc6S) is reported as -0.14. The “glycan array binding signal (z-score)” value (Gal6S(b1-4)GlcNAc6S) was -0.097, the “glycan array binding signal (z-score)” value (GalNAc(b1-3)Gal) was -0.178 and the “glycan array binding signal (z-score)” value [2] was 0.509. For the same binder, the “glycan array binding signal (z-score)” value [3] was -0.138, the “glycan array binding signal (z-score)” value [4] was -0.152 and the “glycan array binding signal (z-score)” value [5] was -0.242. For the same binder, the “glycan array binding signal (z-score)” value [6] was -0.204, the “glycan array binding signal (z-score)” value [7] was -0.221 and the “glycan array binding signal (z-score)” value (GlcNAc(b1-6)GalNAc) was -0.056. For the same binder, the “glycan array binding signal (z-score)” value (Kdn(a2-3)Gal(b1-4)Glc) was -0.177, the “glycan array binding signal (z-score)” value [8] was -0.187 and the “glycan array binding signal (z-score)” value [9] was -0.092. For the same binder, the “glycan array binding signal (z-score)” value [10] was -0.246, the “glycan array binding signal (z-score)” value [11] was -0.137 and the “glycan array binding signal (z-score)” value [12] was -0.043. The “glycan array binding signal (z-score)” value [13] was -0.212, the “glycan array binding signal (z-score)” value [14] was 0.46 and the “glycan array binding signal (z-score)” value [15] was -0.232. The “glycan array binding signal (z-score)” value [16] was -0.233, the “glycan array binding signal (z-score)” value [17] was -0.179 and the “glycan array binding signal (z-score)” value [18] was -0.253. The “glycan array binding signal (z-score)” value [19] was -0.063, the “glycan array binding signal (z-score)” value (Neu5Gc(a2-3)Gal(b1-4)Glc) was -0.084 and the “glycan array binding signal (z-score)” value [20] was -0.183. For the same binder, the “glycan array binding signal (z-score)” value [21] was -0.482.
